Among the data in the OligoGym collection are sensor-assay potency score (higher = more potent) values, retold here.
Further: reference of the scale not given here.

The first assay deals with CRTAM. As to the kind of experiment: pooled miR-30 sensor sort-seq; sequence = guide strand. Conditions: shRNA.
Turning to TTTTCTTTCTTGCCAGTCCTAA, the sensor-assay potency score (higher = more potent) was -0.265.

TTGATCTGTAACTTTCTAGTGT registered a sensor-assay potency score (higher = more potent) of 0.218.

Sequence TAGTATTACATTTCTTCCCATC came in with a sensor-assay potency score (higher = more potent) of -0.999.

TTTGCTTCTGAGTACAACTTTG showed a sensor-assay potency score (higher = more potent) of -0.892.

On to TTTGTGCTTACAGAGTCGCTGT, for which the sensor-assay potency score (higher = more potent) is -0.405.

TTTGTGATGTAGTTCATGCAAC: the sensor-assay potency score (higher = more potent) was -0.216.

The sequence TTAGCTGCTCACACTGACCCTG registered a sensor-assay potency score (higher = more potent) of -0.252.

In the case of TTAAACTACAAGCTTTATGTGC, the sensor-assay potency score (higher = more potent) was -0.391.

TAGCTGCTCACACTGACCCTGA returned a sensor-assay potency score (higher = more potent) of -0.659.

TTGACCTTGATCTGTAACTTTC registered a sensor-assay potency score (higher = more potent) of -1.09.

In turn, TTGAATGTTGTACATTTTCCTT yielded a sensor-assay potency score (higher = more potent) of -1.1.

Another assay deals with CRX. Described as above. Conditions: shRNA.
As for TTGGTTTGACTTCTTCTTGGAG, the sensor-assay potency score (higher = more potent) is -0.00294.

Regarding TGAGAGAATCACTAGGACCTGT, the sensor-assay potency score (higher = more potent) was -0.0623.

On to TAGACGTCTGGGTACTGGGTCT, for which the sensor-assay potency score (higher = more potent) is -0.0426.

As to AATAGGAGCTCGGAGACCCATA, the sensor-assay potency score (higher = more potent) was -1.54.

Turning to TGATCCTTGTAGTCCAGAGGGT, the sensor-assay potency score (higher = more potent) is -0.793.

With TAGGTCATGGCATAGGGGGCGG, the sensor-assay potency score (higher = more potent) was -1.09.

Sequence TGTAGGAATCTGAGATGCCCAG came in with a sensor-assay potency score (higher = more potent) of -0.841.

With TTTGACTTCTTCTTGGAGCAAG, the sensor-assay potency score (higher = more potent) was -0.501.

Consider AATTCCAAGCTATCCACGGGGC, for which the sensor-assay potency score (higher = more potent) was -0.328.

As to TTGATCTTCAGAGCCACCTCCT, the sensor-assay potency score (higher = more potent) was -0.746.

In the case of ACTCTGATCCTTGTAGTCCAGA, the sensor-assay potency score (higher = more potent) is -1.36.

For the sequence TTGTAGGTGAATTTCCAGGTGC, the sensor-assay potency score (higher = more potent) was -0.434.

Sequence TGTAAGCTGAACACCGAGCTGT displayed a sensor-assay potency score (higher = more potent) of 0.575.

TAGGTGAATTTCCAGGTGCCCG registered a sensor-assay potency score (higher = more potent) of -1.41.

The sequence TTCTGAAGCCTGGAGCTCGTGG returned a sensor-assay potency score (higher = more potent) of -0.966.

TTTCTCAGGAATGCCATCCCGG returned a sensor-assay potency score (higher = more potent) of -0.63.

TGAACCAAACCTGAACCCTGGA returned a sensor-assay potency score (higher = more potent) of -0.615.

Sequence TTCAGAGCCACCTCCTCACGGG registered a sensor-assay potency score (higher = more potent) of -0.313.

In turn, TAGCTCTGGCCTGATAGGGAGG gave a sensor-assay potency score (higher = more potent) of -0.851.

The sequence TTGTAGTCCAGAGGGTCCATGG gave a sensor-assay potency score (higher = more potent) of -1.32.

Consider TTGAACCAAACCTGAACCCTGG, for which the sensor-assay potency score (higher = more potent) is -0.194.

Consider TTTGGTTTGACTTCTTCTTGGA, for which the sensor-assay potency score (higher = more potent) amounted to 0.763.

Another assay concerns the target CRYGS. Described as above. Conditions: shRNA.
Sequence TTTCATACATCTGACCACTAAA gave a sensor-assay potency score (higher = more potent) of -1.27.

Regarding TCGCATGTGAAATTGCTCCATG, the sensor-assay potency score (higher = more potent) is -0.662.

Regarding TTCGGTGGTTTCATACATCTGA, the sensor-assay potency score (higher = more potent) was 0.37.

As to TCGCAATCACAGTCATAGCGAC, the sensor-assay potency score (higher = more potent) was -1.06.

AAGATCTGAATCTTATACTGGC came in with a sensor-assay potency score (higher = more potent) of 0.642.

Sequence TGAACAGCTCTGCAGGAGCTGA returned a sensor-assay potency score (higher = more potent) of -1.21.

In turn, TCGGTGGTTTCATACATCTGAC showed a sensor-assay potency score (higher = more potent) of -1.43.
